From PubChem BioAssay AID1159580 (chemical genetic matrix, 2015)
Values joined by “and” are separate entries in the source; they are usually repeats but may differ in a detail not shown here. Equal entries are not always repeated. The campaign covered roughly 5,500 compounds. About 2,000 (36%) were called active. Not shown: some 18% with an inconclusive outcome. No stated cut-off is given here; in the data, active means normalized growth mostly below about 0.91 (no sharp cut-off); inconclusive means no clear call, values can overlap the other calls; inactive means mostly above about 0.92. This is one part of the list.

Experiment: chemical genetic growth profiling, strain panel (AID 1159580);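 further: tested at 20 µM; growth read once vehicle control cultures reached saturation at 30 °C; 1 = growth at the plate median or of vehicle wells; lower values mean less growth of the strain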
Details: growth OD

Measured: normalized growth

CN1CCc2cccc3c2C1Cc1ccc(O)c(O)c1-3 (configuration not stated)
inactive: S. cerevisiae deletion strains, locus YNL128W, strain TEP1, active compounds read low 1.01 and 0.937 | S. cerevisiae deletion strains, locus YNL153C, strain GIM3, active compounds read low 1 | S. cerevisiae deletion strains, locus YNL175C, strain NOP13, active compounds read low 0.96 | S. cerevisiae deletion strains, locus YNL183C, strain NPR1, active compounds read low 0.984 | S. cerevisiae deletion strains, locus YNL197C, strain WHI3, active compounds read low 0.931 | S. cerevisiae deletion strains, locus YNL224C, strain SQS1, active compounds read low 1.05 | S. cerevisiae deletion strains, locus YNL233W, strain BNI4, active compounds read low 1.01 | S. cerevisiae deletion strains, locus YNL250W, strain rad50, active compounds read low 1.01 | S. cerevisiae deletion strains, locus YNL271C, strain bni1, active compounds read low 0.985 | S. cerevisiae deletion strains, locus YNL298W, strain CLA4, active compounds read low 0.992 | S. cerevisiae deletion strains, locus YNL307C, strain MCK1, active compounds read low 0.991 | S. cerevisiae deletion strains, locus YNL322C, strain KRE1 (second series), active compounds read low 1.01 | S. cerevisiae deletion strains, locus YNR049C, strain mso1, active compounds read low 0.98 | S. cerevisiae deletion strains, locus YNR052C, strain pop2, active compounds read low 0.987 | S. cerevisiae deletion strains, locus YOL006C, strain TOP1, active compounds read low 0.926 | S. cerevisiae deletion strains, locus YOL012C, strain htz1 1.12 | S. cerevisiae deletion strains, locus YOL147C, strain pex11, active compounds read low 0.992 | S. cerevisiae deletion strains, locus YOR001W, strain rrp6, active compounds read low 0.944 | S. cerevisiae deletion strains, locus YOR061W, strain CKA2, active compounds read low 1.02 | S. cerevisiae deletion strains, locus YOR069W, strain VPS5, active compounds read low 1.01 | S. cerevisiae deletion strains, locus YOR080W, strain dia2, active compounds read low 0.993 | S. cerevisiae deletion strains, locus YOR136W, strain idh2, active compounds read low 0.987 | S. cerevisiae deletion strains, locus YOR144C, strain elg1, active compounds read low 0.998 | S. cerevisiae deletion strains, locus YOR184W, strain ser1, active compounds read low 1.02 | S. cerevisiae deletion strains, locus YOR231W, strain MKK1, active compounds read low 1.06 | S. cerevisiae deletion strains, locus YOR290C, strain snf2, active compounds read low 0.979 | S. cerevisiae deletion strains, locus YOR316C, strain cot1, active compounds read low 0.992 | S. cerevisiae deletion strains, locus YPL078C, strain atp4, active compounds read low 0.988 | S. cerevisiae deletion strains, locus YPL106C, strain sse1, active compounds read low 0.94 | S. cerevisiae deletion strains, locus YPL240C, strain hsp82, active compounds read low 1.01 | S. cerevisiae deletion strains, locus YPL256C, strain CLN2, active compounds read low 1.06 | S. cerevisiae deletion strains, locus YPR119W, strain clb2, active compounds read low 0.994 | S. cerevisiae deletion strains, locus YPR141C, strain kar3, active compounds read low 0.997 | S. cerevisiae deletion strains, locus YPR163C, strain tif3, active compounds read low 0.986 | S. cerevisiae deletion strains, locus YPR167C, strain met16, active compounds read low 0.998 | S. cerevisiae deletion strains, strain wtn01, active compounds read low 1 | S. cerevisiae strains, strain wild type, active compounds read low 1.01
active: S. cerevisiae deletion strains, locus YNL209W, strain ssb2, active compounds read low 0.808 | S. cerevisiae deletion strains, locus YNL248C, strain rpa49, active compounds read low 0.858 | S. cerevisiae deletion strains, locus YOR070C, strain gyp1, active compounds read low 0.864 | S. cerevisiae deletion strains, locus YOR083W, strain WHI5 (second series), active compounds read low 0.815 | S. cerevisiae deletion strains, locus YOR083W, strain WHI5, active compounds read low 0.875 | S. cerevisiae deletion strains, locus YOR106W, strain vam3, active compounds read low 0.607 | S. cerevisiae deletion strains, locus YOR265W, strain rbl2, active compounds read low 0.91 | S. cerevisiae deletion strains, locus YOR270C, strain vph1, active compounds read low 0.597 | S. cerevisiae deletion strains, locus YPL051W, strain arl3, active compounds read low 0.746 | S. cerevisiae deletion strains, locus YPL241C, strain CIN2, active compounds read low 0.311
